The panel holds about 83,000 compounds, 20% with a hit somewhere; the sample as a whole holds those more often.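 For each line, cells grew in 96-well plates with the test compound present at a single concentration for 48 hours.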 Active and inactive are the calls of the source. Rule for the calls: active = growth percent below 10; inactive = the rest.

This test deals with HL-60(TB) leukemia. Kind of test: NCI-60 one-dose screen, 48 h (100 = growth as untreated, 0 = no growth, -100 = all killed). The note with it: 10 µM unless noted.
Consider `O=C(N/N=C/c1ccccc1Cl)c1ccccc1Nc1ccnc(C(F)(F)F)c1`, for which the growth is -20.1% (active).
Regarding `c1csc(-c2cnc3nonc3n2)c1`, the growth was 1.96% (active).
For `CC(C)n1c2ccc(Br)cc2c2c3c(c4c5ccccc5ccc4c21)C(=O)NC3=O` the value was 100% (inactive); for `CCOC(CN=Cc1cc(C)c2[nH]c3ccccc3c2c1C)OCC`, 76.6% (inactive).
For `O=C(O)C(C(=O)O)c1cccc2ccccc12` the value was 98.6% (inactive); for `CCN(CC)c1ccc2cc(C(Nc3ccc(Br)c(C(F)(F)F)c3)c3nnnn3C(C)(C)C)c(=O)oc2c1` (stereo not given), 93% (inactive); for `Cc1cc(C)cc(Nc2cc(C)nc3nc(C(F)(F)F)nn23)c1`, 15.4% (inactive).
As for `COc1ccc(S(=O)(=O)Oc2ccc(-c3sc4cc(OS(=O)(=O)c5ccc(OC)cc5)ccc4c3C(=O)c3ccc(OCCN4CCCCC4)cc3)cc2)cc1`, the figure is 91.1% (inactive).
Take `COc1cc(C[C@H]2COc3cc(O)cc(O)c3C2=O)ccc1O`: the growth is -35.5% (active).
As for `C=C(C)[C@@H]1CC[C@]2(C(=O)O)CC[C@]3(C)[C@H](CC[C@@H]4[C@@]5(C)CCC(N)C(C)(C)[C@@H]5CC[C@]43C)[C@@H]12` (stereo not given in full), the figure is -45.5% (active); as for `CCCCCCCCCCCCCCCCCC1=NC(C)(C)CN1CCO`, -62.2% (active).
As for `Nc1cc(-c2ccncc2)c[nH]c1=O`, the growth was 87.6% (inactive).
As for `Cc1cnc(SCc2ccc(Cl)cc2Cl)nc1Nc1ccc(Cl)c(Cl)c1`, the figure is 81% (inactive); as for `CCCCCCNC(=O)Oc1ccc(/C(=C(/C)Cc2ccc(OC)cc2)c2ccc(OCCN(C)C)cc2)cc1`, 47.4% (inactive); as for `COC(=O)/C=C1\S/C(=N\NC(=O)c2cc3ccc2/C=C\c2ccc(cc2)/C=C\3)N(c2ccccc2)C1=O`, 16.4% (inactive).
As for `O=c1[nH]nnc2c1ncn2C1OC(CO)C(O)C1O` (stereo not given), the figure is 25.2% (inactive); as for `CCc1ccc2c(c1)N(CCO)C1=C(C(=O)OC1)C2c1cc(OC)c(OC)c(OC)c1` (stereo not given), -26.4% (active).
For the compound `c1ccc(-n2nnnc2-c2cccc3ccccc23)cc1`, the growth is -21.8% (active).
For `CSc1nc2ncc([N+](=O)[O-])c(=O)n2[nH]1` the value was 106% (inactive); for `COc1ccc(CNCCN2C(=O)c3ccc4c5c(ccc(c35)C2=O)C(=O)N(CCNCc2ccc(OC)c(OC)c2OC)C4=O)c(OC)c1OC`, -43.2% (active); for `COc1cc(C(C)n2cc(-c3ccccc3)nn2)ccc1OC1CCCCC1` (stereo not given), 43.7% (inactive).
As for `O=C1c2ccccc2C(=O)N1CCCCNc1ccccc1`, the figure is 5.16% (active).
As for `Clc1ccc(-c2nnc(-c3ccco3)o2)cc1`, the figure is 94.1% (inactive).
With `CCOC(=O)c1ccc(NC(=O)Nc2ncc(Cl)cc2Cl)cc1`, the growth was 95.5% (inactive).
As for `COc1ccc(C(=O)/C=C/C23c4ccccc4C(c4ccccc42)C2C(=O)NC(=O)C23)cc1` (stereo not given), the figure is 92% (inactive); as for `COc1cc(-c2n/c(=C\c3c(O)[nH]c4ccc(Cl)cc34)cc3c2=Nc2ccccc2-3)cc(OC)c1OC`, 48.3% (inactive).
As for `CC(=O)Nc1ccc(O)c(C)c1`, the figure is 104% (inactive); as for `N#CC1=C(N)Oc2c(ccc3ccccc23)C1c1ccccc1` (stereo not given), -22.3% (active).
As for `O/N=C/c1ccncc1`, the figure is 110% (inactive).
On to `CCOC(=O)c1nn(C2CCCCO2)c2ccc(NS(=O)(=O)c3ccc(C)cc3)cc12` (stereo not given), for which the growth is 97.6% (inactive).
For `COc1cc(C2C(C#N)=C(N)Oc3cc(O)ccc32)cc(OC)c1OC` (stereo not given), the growth was -26% (active).
As to `COc1ccc2c(c1)oc1c(C)c3c(c(C)c12)C(=O)N(CCOS(C)(=O)=O)C3=O`, the growth was 93.6% (inactive).
As for `O=C1CC(c2nc3ccccc3s2)CN1C1CCCCC1` (stereo not given), the figure is 91.3% (inactive); as for `CCN(C)S(=O)(=O)Nc1cccc(Nc2ncnc3cc(NC(=O)CCl)ccc23)c1Cl`, 4.38% (active); as for `Oc1ccc(N=Nc2nccs2)c(O)c1`, 5.98% (active).
As for `COCCCNc1nc(NC(=O)c2cc(OC)cc(OC)c2)cc(-c2cccnc2)n1`, the figure is 90.2% (inactive); as for `C=C1C(=O)O[C@H]2[C@H]1CC/C(COC(=O)NCc1[nH]nc3ccccc13)=C\CC[C@@]1(C)O[C@@H]21`, -51% (active); as for `O=C(Oc1ccccc1)c1cc(O)c(O)c(O)c1`, -5.58% (active).
For `CC(C)(C#N)N1CCN(c2ccccc2Cl)CC1` the value was 103% (inactive); for `COc1ccc(Oc2c(I)cc(CC(NC(C)=O)C(=O)O)cc2I)cc1` (stereo not given), 86.3% (inactive).

For the origin of these results see PubChem BioAssay (NCI).
